# Test results taken from PubChem BioAssay (NCATS).
# Records with an inconclusive call do not appear. Where a call stands in place of a potency, no number is given. Active and inactive are the calls of the source. Calls follow the shape of the dose curve; as a rule, active = well fitted curve in the direction sought with a large enough effect; inconclusive = small, poorly fitted or top-dose-only effect, or another doubt; inactive = no such curve, though single readings can be large; an effect the other way counts as inactive or inconclusive. Square brackets hold non-standard residues; d marks the D form. Peptide text beside a SMILES is read from it. * marks the point of attachment. ξ: configuration not given here. Hexanoyl = CCCCCC(=O)*; ξL = CC(C)CC(N)C(=O)O
# Legend:
# [1] = SW1088 Cancer Cell Toxicity qHTS against the NCATS CANVASS Library (AID 1347350); conditions: SW1088 viability, CellTiter-Glo luminescence, 72 h; series mostly up to 38.3 µM; also: nearly all actives have a fitted effect of over 75% in size; also: potency is read from the fitted curve at half-maximal effect
# Outline: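 Bortezomib titration and single-dose wells served as plate controls. Test compounds, 11 points, acted on 1000 cells/well for 72 h at 37 degrees C; CellTiter-Glo luminescence quantified remaining viable cells.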
# [2] = HEK293 18hr Apoptosis Induction qHTS against the NCATS CANVASS Library (AID 1347357); conditions: HEK293 caspase-3/7 Caspase-Glo luminescence; series mostly up to 46.1 µM
# Outline: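 Cells seeded at 500/well in DMEM + 10% FBS. Compounds pinned, 11 concentrations. 18 h, 37 degrees C/5% CO2. Caspase-Glo 3/7 added, 15 min RT dark, luminescence read.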
# [3] = HPAF-II 12hr Apoptosis Induction qHTS against the NCATS CANVASS Library (AID 1347358); conditions: HPAF-II caspase-3/7 Caspase-Glo luminescence; series mostly up to 46.1 µM
# Outline: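 HPAF-II cells, 500/well in DMEM + 10% FBS, exposed 12 hours at 37 degrees C to compound (11-point). Caspase-Glo 3/7 added for 15 min at room temperature; luminescence reflects caspase-3/7 activity.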
# [4] = HEK293 24hr Apoptosis Induction qHTS against the NCATS CANVASS Library (AID 1347359); conditions: HEK293 caspase-3/7 activation, Caspase-Glo luminescence; series mostly up to 46.1 µM
# Outline: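 Caspase-3/7 activation measured as luminescence from the DEVD-based Caspase-Glo reagent, 15 min at room temperature, following 24-hour compound treatment of HEK293 cells.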
# [5] = HPAF-II 18hr Apoptosis Induction qHTS against the NCATS CANVASS Library (AID 1347360); conditions: HPAF-II caspase-3/7 luminescence; series mostly up to 46.1 µM
# Outline: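 Seed HPAF-II cells at 500/well in DMEM + 10% FBS, pin-transfer compounds, incubate 18 hours at 37 degrees C/5% CO2, add Caspase-Glo 3/7 reagent, wait 15 min, read luminescence.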
# [6] = HEK293 12hr Apoptosis Induction qHTS against the NCATS CANVASS Library (AID 1347361); conditions: HEK293 caspase-3/7 Caspase-Glo luminescence; series mostly up to 46.1 µM
# Outline: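 Cells are seeded, dosed with an 11-point compound series and incubated 12 hours. Caspase-3/7 activity is detected by luminescent DEVD-substrate reagent after 15 minutes at room temperature.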
# [7] = target: Luciferin 4-monooxygenase (Photinus pyralis) (UniProt P08659); experiment: Firefly luciferase counterscreen qHTS: Assay Interference Panel against the NCATS CANVASS Library (AID 1347363); conditions: purified firefly luciferase, luminescence inhibition, 5 min; series mostly up to 57.5 µM
# Outline: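 Luminescence inhibition readout: compounds (11-point qHTS) sat 15 min at room temperature with substrate mix (0.013 mM luciferin and ATP), then firefly luciferase was added and signal read 5 min later.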
# [8] = target: Nuclear receptor subfamily 1 group I member 3 (Homo sapiens) (UniProt Q14994); experiment: qHTS for Constitutive Androstane Receptor (CAR) Antagonist screened against the NCATS CANVASS Library (AID 1347372); conditions: HepG2-hCAR-CYP2B6 luciferase, CITCO-stimulated antagonist mode; series mostly up to 46.1 µM; also: potency is read from the fitted curve at half-maximal effect
# Outline: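 HepG2-CYP2B6-hCAR double-stable cells plated, 4hr attach; cpd pin-transferred; CITCO 50 nM final; 24hr 37C/5% CO2; CellTiter-Fluor 1hr (fluorescence), then ONE-Glo luminescence.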
# [9] = target: Nuclear receptor subfamily 1 group I member 3 (Homo sapiens) (UniProt Q14994); experiment: qHTS for Constitutive Androstane Receptor (CAR) Agonist screened against the NCATS CANVASS Library (AID 1347373); conditions: HepG2-hCAR-CYP2B6 luciferase reporter, ONE-Glo luminescence; series mostly up to 46.1 µM;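 also: every well also contained 1.5 µM PK11195 alongside the test compound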; also: potency is read from the fitted curve at half-maximal effect
# Outline: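 HepG2 cells stably carrying hCAR and a CYP2B6-2.2kb luciferase reporter, treated 24hr at 37C with compounds plus 1.5uM PK11195; activation by ONE-Glo luminescence, viability by CellTiter-Fluor.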
# [10] = 10-beta competent E. coli microbial cell viability qHTS against the NCATS CANVASS Library (AID 1347376); conditions: E. coli 10-beta viability, BacTiter-Glo ATP luminescence, overnight; series mostly up to 46.1 µM
# Outline: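 10-beta competent E. coli (0.2 OD) were exposed overnight at 37C to compounds in an 11-point series. Viability was read as ATP-dependent BacTiter-Glo luminescence after 20 min at room temperature.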
# [11] = DH5-alpha competent E. coli microbial cell viability qHTS against the NCATS CANVASS Library (AID 1347377); conditions: BacTiter-Glo ATP luminescence, overnight; series mostly up to 46.1 µM
# Outline: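 DH5-alpha E. coli suspension was exposed to an 11-point compound series overnight at 37 °C. Viable cells quantified by ATP luminescence (BacTiter-Glo) after 20 min at room temperature.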
# [12] = qHTS for H2AX Agonists against the NCATS CANVASS Library (AID 1347378); conditions: CHO-K1 H2AX phosphorylation, HTRF TR-FRET, 3 h; series mostly up to 76.9 µM;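 also: phospho-H2AX S139 level in CHO-K1 lysates by TR-FRET emission ratio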
# Outline: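 CHO-K1, 1000 cells/well, o/n 37C; cpd several conc, 3 hr 37C, 0.76% DMSO; lyse 30 min RT; cryptate anti-pH2AX(S139) + d2 anti-H2AX, 24 hr RT; HTRF 665/620.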
# [13] = qHTS for Inflammasome Signaling Inhibitors: IL-1-beta AlphaLISA screen against the NCATS CANVASS Library (AID 1347379); conditions: THP-1 LPS/ATP, IL-1B AlphaLISA secretion, 16 h; series mostly up to 57.5 µM;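 also: human THP-1 cells primed with LPS then triggered with ATP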;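 as to potency: secreted IL-1B measured as AlphaLISA emission at 615 nm; potency is read from the fitted curve at half-maximal effect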
# Outline: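 THP-1 cells pretreated 1 hr with compound (up to 57.5 uM final), then stimulated with LPS (250 ng/mL final) and ATP (1.25 mM final). Secreted IL-1B measured by AlphaLISA after 16 hr; glyburide as positive control.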
# [14] = Inflammasome Signaling qHTS Counterscreen: IL-1-beta AlphaLISA counterscreen against the NCATS CANVASS Library (AID 1347381); conditions: Purified IL-1beta AlphaLISA signal interference counterscreen; series mostly up to 57.5 µM;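 also: cell-free check with purified IL-1β in medium and no THP-1 cells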
# Outline: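 Cell-free interference check: compounds added to medium spiked with 4 pg purified IL-1β. Anti-IL-1β acceptor beads (6 ug/mL) with 0.6 nM biotinylated antibody added for 1 h at RT, then streptavidin donor beads (24 ug/mL) for 30 min in the dark. AlphaLISA read at 680/615 nm.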
# [15] = qHTS for inhibitors of Wild type Zika virus screened against the NCATS CANVASS Library (AID 1347396); conditions: Vero cells, Zika virus CPE, CellTiter-Glo, 72 h; series mostly up to 45.9 µM;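 also: ATP luminescence of surviving cells so rescue from viral cell killing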
# Outline: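 Vero 766 cells, 1000/well, o/n attach; cpds pin-transferred (11-pt qHTS); WT Zika added; 72 h, 37C, 5% CO2; CellTiter Glo lumi. Uninfected + vehicle = 100% inhibition.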
# [16] = KB-3-1 Cancer Cell Toxicity qHTS against the NCATS CANVASS Library (AID 1347366); conditions: KB-3-1 viability, CellTiter-Glo luminescence, 72 h; series mostly up to 46.1 µM; also: nearly all actives have a fitted effect of over 75% in size; also: potency is read from the fitted curve at half-maximal effect
# Outline: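 Luminescence from CellTiter-Glo (10 min, room temperature) measured KB-3-1 viability after 72 hr compound exposure at 37C. Cells were seeded at 500/well and tested in an 11-point series.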
# [17] = G06 Cancer Cell Toxicity qHTS against the NCATS CANVASS Library (AID 1347368); conditions: G06 dog glioma cells, viability ATP luminescence, 72 h; series mostly up to 46.1 µM; also: nearly all actives have a fitted effect of over 60% in size; also: potency is read from the fitted curve at half-maximal effect
# Outline: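 G06 dog glioma cells, 500 per well, exposed 72 hr at 37C, 5% CO2 to compounds in an 11-point series. Cytotoxicity read as ATP content by CellTiterGlo luminescence.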
# [18] = MCF7 Cancer Cell Toxicity qHTS against the NCATS CANVASS Library (AID 1347369); conditions: MCF7 viability, ATP luminescence (CellTiter-Glo), 72 h; series mostly up to 46 µM
# Outline: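 Cells seeded at 500/well, then compound pinned. Plates incubated 72 hr at 37C, 5% CO2. CellTiterGlo added; luminescence read.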
# [19] = J3T Cancer Cell Toxicity qHTS against the NCATS CANVASS Library (AID 1347371); conditions: J3T dog glioma viability, ATP luminescence, 72 h; series mostly up to 46.1 µM
# Outline: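 J3T dog glioma cells, 500 per well, treated 72 h at 37C with compounds (11-point qHTS); viability from ATP content by CellTiterGlo luminescence; bortezomib titration as control.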
# [20] = qHTS assay for small molecule disruptors of mitochondrial membrane potential screened against the NCATS CANVASS Library (AID 1347389); conditions: HepG2 mitochondrial membrane potential, m-MPI red/green ratio, 1.5 h; series mostly up to 46.1 µM; also: nearly all actives have a fitted effect of over 60% in size; also: potency is read from the fitted curve at half-maximal effect
# Outline: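 HepG2 cells (2,000/well) plated overnight, then exposed to compounds in 11-point qHTS series for 1 h at 37C before 30 min Mito-MPS dye; depolarization read as fall in red aggregate (590 nm) to green monomer (535 nm) fluorescence.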
# Luciferin 4-monooxygenase (Photinus pyralis), sequence (P08659 whole entry, looked up): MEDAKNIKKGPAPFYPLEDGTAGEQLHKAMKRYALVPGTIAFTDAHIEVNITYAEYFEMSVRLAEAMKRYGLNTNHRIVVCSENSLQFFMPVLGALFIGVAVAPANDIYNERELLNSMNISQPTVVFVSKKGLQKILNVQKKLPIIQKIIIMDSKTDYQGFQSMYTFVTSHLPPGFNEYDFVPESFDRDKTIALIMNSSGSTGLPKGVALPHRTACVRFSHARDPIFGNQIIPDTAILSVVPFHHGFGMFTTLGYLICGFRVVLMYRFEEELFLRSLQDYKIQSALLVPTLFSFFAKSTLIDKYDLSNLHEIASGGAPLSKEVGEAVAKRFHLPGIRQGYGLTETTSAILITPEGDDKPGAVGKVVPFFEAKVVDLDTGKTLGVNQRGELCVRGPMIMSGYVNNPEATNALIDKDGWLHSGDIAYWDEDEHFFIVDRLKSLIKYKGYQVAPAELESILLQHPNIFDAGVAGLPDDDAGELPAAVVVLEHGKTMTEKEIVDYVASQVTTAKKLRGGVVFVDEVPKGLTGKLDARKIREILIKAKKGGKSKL
# Nuclear receptor subfamily 1 group I member 3 (Homo sapiens), sequence (Q14994 whole entry, looked up): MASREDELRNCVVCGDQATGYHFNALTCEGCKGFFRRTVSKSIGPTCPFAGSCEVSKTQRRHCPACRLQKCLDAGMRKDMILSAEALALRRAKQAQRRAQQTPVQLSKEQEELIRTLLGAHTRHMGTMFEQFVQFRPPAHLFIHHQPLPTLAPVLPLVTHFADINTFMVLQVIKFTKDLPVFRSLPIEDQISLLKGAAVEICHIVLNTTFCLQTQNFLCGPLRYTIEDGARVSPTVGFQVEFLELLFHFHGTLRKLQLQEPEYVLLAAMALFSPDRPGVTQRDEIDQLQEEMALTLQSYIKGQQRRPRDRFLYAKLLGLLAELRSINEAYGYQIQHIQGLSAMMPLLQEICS
SMILES,Potency [1],Potency [2],Potency [3],Potency [4],Potency [5],outcome [6],Potency [7],Potency [8],Potency [9],outcome [10],outcome [11],Potency [12],Potency [13],outcome [14],outcome [15],Potency [16],Potency [17],Potency [18],Potency [19],Potency [20]
CC[C@@H](C)[C@H]1NC(=O)C(CC(C)C)NC(=O)[C@@H](CC(C)C)NC(=O)[C@H](Cc2c[nH]c3ccccc23)NC(=O)CNC(=O)[C@@H](CC(N)=O)NC1=O (stereo partly drawn) (cyclo(GW[dL][ξL][dI][dN])),11.9 µM (active),inactive,inactive,inactive,inactive,inactive,inactive,inactive,inactive,inactive,inactive,inactive,inactive,inactive,inactive,,,,,
C=C[C@@](C)(O)CC[C@@H]1[C@@]2(C)CCCC(C)(C)[C@@H]2CC[C@@]1(C)O,,inactive,inactive,inactive,inactive,inactive,inactive,,inactive,inactive,,inactive,inactive,inactive,inactive,inactive,inactive,inactive,inactive,inactive
C=C1C[C@H]2O[C@@H]3[C@@H]4[C@H](CC[C@@](C)(O)[C@@H]42)[C@H](C)COC3(C)[C@@H](OC(=O)CCCCCCC)CC1=O (stereo not given in full),8.41 µM (active),,inactive,inactive,inactive,,inactive,inactive,inactive,inactive,inactive,inactive,19.3 µM (active),inactive,,,5.9 µM (active),inactive,,
CC1=C[C@H]2[C@H]3C(=O)C(c4ccc(O)cc4)=C[C@@]3(c3ccc(O)cc3)[C@@H]1C(=O)[C@]2(C)O,inactive,inactive,inactive,inactive,inactive,inactive,inactive,933 nM (active),inactive,inactive,inactive,inactive,inactive,inactive,,332 nM (active),0.235 µM (active),inactive,,inactive
C/C=C(/CO)C(=O)O[C@@H]1[C@H](O)[C@@H](C(=O)OC)O[C@@H]2C[C@H]3OC(n4cnc5c(N)ncnc54)[C@H](OC)[C@H]3O[C@@]12O (stereo not given in full),inactive,inactive,inactive,inactive,inactive,inactive,inactive,inactive,inactive,inactive,inactive,inactive,inactive,inactive,inactive,inactive,inactive,inactive,inactive,inactive
CCCCCC(=O)N[C@@H](CC(C)C)C(=O)N[C@H](C=O)CCC(=O)O (Hexanoyl-Leu-Glu-aldehyde),inactive,inactive,inactive,inactive,inactive,inactive,inactive,inactive,inactive,inactive,inactive,inactive,inactive,inactive,inactive,inactive,inactive,inactive,inactive,inactive
CC(=O)N[C@H](C)c1nc(/C=C/C=C/C(=O)CC2CC(=O)CC[C@]2(C)O)cs1 (stereo not given in full),inactive,inactive,inactive,inactive,inactive,inactive,inactive,inactive,inactive,inactive,inactive,inactive,inactive,inactive,inactive,inactive,inactive,inactive,inactive,inactive
Cc1cc(O)cc2c1C(=O)c1c(O)cc(O)cc1C2=O,inactive,inactive,inactive,inactive,inactive,inactive,inactive,inactive,inactive,inactive,inactive,inactive,inactive,inactive,inactive,inactive,inactive,inactive,inactive,inactive
O=C1CC(c2ccc(O)cc2)Oc2cc(O)ccc21 (stereo not given),inactive,inactive,inactive,inactive,inactive,inactive,,inactive,inactive,inactive,inactive,inactive,inactive,inactive,inactive,inactive,inactive,inactive,inactive,7.41 µM (active)
O=c1cc(-c2ccc(O)cc2)oc2cc(O)c([C@@H]3OC(CO)[C@H](O)[C@@H](O)[C@H]3O)c(O)c12 (stereo not given in full),inactive,inactive,inactive,inactive,inactive,inactive,inactive,inactive,inactive,inactive,inactive,inactive,inactive,inactive,inactive,inactive,inactive,inactive,inactive,inactive
C/C(=C\[C@@H](C)CC/C=C/CC/C=C/C(=O)O)[C@@H](O)[C@H](C)C(=O)CCCC1CC(=O)NC(=O)C1,inactive,inactive,inactive,inactive,inactive,inactive,inactive,inactive,inactive,inactive,inactive,inactive,inactive,inactive,inactive,inactive,inactive,inactive,inactive,inactive
COc1cc2c(cc1OC)[C@@H](c1ccc3c(c1)OCO3)C(C)[C@@H](C)C2=O (stereo not given in full),,inactive,inactive,inactive,inactive,inactive,inactive,inactive,9.33 µM (active),inactive,inactive,inactive,inactive,inactive,,inactive,,inactive,inactive,inactive
